Bioassay records from PubChem BioAssay.
An excerpt weighted towards active compounds, which were near 11% of everything screened.
3T3 cytotox = kills NIH 3T3 cells; NIH 3T3 viability, CellTiter-Glo ATP luminescence, 48-72 h; Potency, µM (highest dose often 96.7 µM), for inactives: at the highest dose activity change, negative = cytotoxicity, usual class: inhibitors; actives 4.3% (n = 94,000); note: nearly all actives have a fitted effect of over 55% in size
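Cytotoxicity is measured as loss of cellular ATP: NIH 3T3 cells (400/well) are exposed to compound for 48 or 72 hr at 37 °C, then CellTiter-Glo luminescence is imaged after 10 min at room temperature.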
HEK293 tox = kills HEK 293 cells. HEK 293 viability, ATP luminescence (CellTiter-Glo), 48-72 h. Potency, µM (top dose mostly 115 µM), for inactives: at the top dose activity change, negative = cytotoxicity, most hits filed as inhibitors. actives 6.6% (n = 94,000); note: nearly all actives have a fitted effect of over 60% in size
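ATP-coupled CellTiter-Glo luminescence served as viability read-out, recorded 10 min after reagent addition at room temperature. HEK 293 cells, 250 cells/well, had been incubated with pintool-transferred compound for 48 or 72 hr at 37 degree Celsius.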
hNpr1 antagonist = human Npr1 receptor antagonism. actives 1.6% (n = 76,000). HEK293 hNpr1 GloSensor cGMP, ANP-stimulated luminescence. Potency, µM (top dose mostly 46.3 µM), for the others: at the top dose activity change, negative = inhibition, usual class: inhibitors. P16066; calls by dose curve; note: nearly all actives have a fitted effect of over 60% in size
Target sequence (P16066 whole entry, looked up): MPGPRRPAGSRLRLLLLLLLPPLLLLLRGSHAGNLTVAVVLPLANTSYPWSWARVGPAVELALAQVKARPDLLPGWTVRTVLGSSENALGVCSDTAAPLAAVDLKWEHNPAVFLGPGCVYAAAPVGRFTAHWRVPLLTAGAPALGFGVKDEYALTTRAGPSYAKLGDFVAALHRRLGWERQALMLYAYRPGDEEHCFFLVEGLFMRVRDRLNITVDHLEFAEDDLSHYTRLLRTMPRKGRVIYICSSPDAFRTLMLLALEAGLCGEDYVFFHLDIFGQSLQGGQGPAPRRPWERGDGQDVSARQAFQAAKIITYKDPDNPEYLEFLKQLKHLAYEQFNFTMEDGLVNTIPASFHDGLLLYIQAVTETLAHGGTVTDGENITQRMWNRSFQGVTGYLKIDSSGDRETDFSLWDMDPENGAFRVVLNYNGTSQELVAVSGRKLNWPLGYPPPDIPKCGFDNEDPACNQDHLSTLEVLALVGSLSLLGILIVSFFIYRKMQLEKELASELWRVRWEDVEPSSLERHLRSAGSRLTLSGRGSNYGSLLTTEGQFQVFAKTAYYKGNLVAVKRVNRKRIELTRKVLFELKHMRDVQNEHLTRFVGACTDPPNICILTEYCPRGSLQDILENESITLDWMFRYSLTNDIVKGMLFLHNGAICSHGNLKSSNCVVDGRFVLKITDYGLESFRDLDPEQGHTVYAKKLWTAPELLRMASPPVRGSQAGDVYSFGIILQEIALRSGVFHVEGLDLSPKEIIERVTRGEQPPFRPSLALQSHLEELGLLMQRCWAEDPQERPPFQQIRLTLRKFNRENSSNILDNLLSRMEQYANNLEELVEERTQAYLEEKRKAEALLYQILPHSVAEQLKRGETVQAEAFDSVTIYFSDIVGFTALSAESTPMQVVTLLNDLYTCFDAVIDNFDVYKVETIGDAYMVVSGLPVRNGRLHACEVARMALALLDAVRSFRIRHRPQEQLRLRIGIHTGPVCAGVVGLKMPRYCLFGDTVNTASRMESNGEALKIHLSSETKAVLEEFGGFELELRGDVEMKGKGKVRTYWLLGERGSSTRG
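HEK293 cells stably expressing human Npr1 and cGMP GloSensor pGS-40F, loaded 2 h with 2% GloSensor reagent, given compound 30 min at room temperature. Luminescence read before and 20 min after 0.1 nM hNppA.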
Luciferase inh = Photinus pyralis luciferase inhibition; actives 2.5% (n = 76,000); purified P. pyralis luciferase, luminescence, biochemical; Potency, µM (titrated, usually from 115 µM), hits mostly inhibitors; P08659; AID 1347043; note: nearly all actives have a fitted effect of over 65% in size
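Purified P. pyralis luciferase (10nM final) in 50mM Tris acetate pH 7.5, 10mM Mg acetate, 0.01% Tween-20, 0.05% BSA with 10uM D-luciferin and 10uM ATP. Compounds titrated qHTS. Luminescence imaged on CCD.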
An asterisk follows results filed as active; i = inactive; ? = inconclusive; . = no result shown; [ ] = dose if it differs, or a comment. Unless noted, calls come from the whole dose curve; as a rule, active = well fitted curve in the direction sought with a large enough effect; inconclusive = small, poorly fitted or top-dose-only effect, or another doubt; inactive = no such curve, though single readings can be large; an effect the other way counts as inactive or inconclusive. % is set by controls: 0 for no effect and ±100 for the full control effect; potency is the fitted concentration of half-maximal effect.

SMILES | 3T3 cytotox | HEK293 tox | hNpr1 antagonist | Luciferase inh
COc1cccc(-c2cc(-c3ccncc3)c3cncn3c2)c1OC | ? | 89µM* | -4%[70.6 µM] | i
COc1cccc(C(=O)N(C)Cc2cccc(C(F)(F)F)c2)c1 | ? | 89µM* | 0%[70.6 µM] | i
O=C(Cn1nc2c(cc1=O)CCCCC2)N1CCN(Cc2ccccc2Cl)CC1 | -16% | ? | 4% | i
Cc1ccc(NC(=O)c2ccc(Cn3ccn4nc5c(c4c3=O)CCCC5)cc2)cc1 | ? | ? | -17% | i
O=C(NCCCc1ccccc1)c1n[nH]c2c1CN(C(=O)c1cccc(Cl)c1)CC2 | 35µM* | ? | . | .
COc1ccc(F)cc1-c1cccc(C(=O)NCCNC(C)=O)c1 | ? | -25%[172 µM] | . | .
CN(C)Cc1cc(C[C@@H]2C[C@H](NC(=O)Nc3ccccc3)C2(C)C)no1 | -21%[138 µM] | -13%[172 µM] | 1%[70.6 µM] | i
COc1ccccc1CN1CC2(C1)C(=O)N(Cc1ccccc1)C(=O)[C@@H]1C[C@@H](O)CN12 | -25%[174 µM] | i | 5%[70.6 µM] | i
Cn1nccc1CN1CCCC2(CC(c3cccc(C(F)(F)F)c3)=NO2)C1 (centres undefined) | -26% | 45µM* | 0% | i
Cn1ncc2c(C(=O)NCc3cccc(F)c3)cc(-c3ccc(Cl)cc3)nc21 | ? | 45µM* | . | .
CCOC(=O)c1ccc(NC(=O)N2CCC3(CC2)SCC(=O)N3Cc2ccco2)cc1 | ? | ? | -12% | i
Cn1ncc2c(C(=O)NCc3ccc(C(F)(F)F)cc3)cc(-c3cccc(F)c3)nc21 | 45µM* | ? | . | .
NC(=O)c1ccc(NC(=O)c2cc3n(n2)CC(c2ccc(Br)cc2)OC3)cc1 (centres undefined) | ? | 35µM* | ? | i
COc1ccc(CN2CC[C@H](c3nc4c(C(N)=O)cccc4[nH]3)C2)cc1 | ? | ? | -12%[70.6 µM] | i
CCNC(=O)N1CCC(Cc2ccc(C(=O)Nc3cccc(F)c3)cc2)CC1 | ? | 40µM* | 11µM* | 25µM*
O=C(NC1CCN(c2ccnc3ccnn23)C1)c1ccc(Cl)cc1 (centres undefined) | ? | 10µM* | . | .
CN(C)C(=O)c1nc(C(C)(C)C)c2cnccn12 | -16%[138 µM] | i | . | .
O=C(NCc1cccc(C(F)(F)F)c1)C1CCc2nnc(CN[S+](=O)([O-])c3ccccc3Cl)n21 (centres undefined) | ? | -1% | . | .
CC(C)c1noc(CC2CCN(C(=O)c3ccc(C(C)(C)C)cc3)CC2)n1 | -27% | ? | -4% | i
c1ccc([C@@H]2CN(C3CCOCC3)C[C@H]2COc2cccnc2)nc1 | -26% | ? | -3% | i
O=S(=O)(c1cccnc1)N1CC[C@@H]2COCCN(Cc3cccnc3)[C@@H]2C1 | 5% | i | . | .
COc1ccccc1/C=C/CN1CCCC(CCC(=O)Nc2ccccc2F)C1 (centres undefined) | ? | 45µM* | -1% | i
c1cc(-c2nnc([C@H]3CCN(C4CCCCC4)C3)o2)ccn1 | -12%[138 µM] | -19%[172 µM] | -16%[70.6 µM] | ?
O=C(NCc1cccnc1)c1cn2cc(-c3ccc(C(F)(F)F)cc3)sc2n1 | ? | 20µM* | . | .
CN1C(=O)[C@@H]2C[C@@H](CN2Cc2ccc3ccccc3n2)Oc2ccccc21 | 79µM* | ? | -13%[70.6 µM] | i
SMILES | 3T3 cytotox | HEK293 tox | hNpr1 antagonist | Luciferase inh
COc1cccc(CC(=O)N2CCC3(CC2)OC(=O)N(Cc2ccccc2F)C3(C)c2ccccc2)c1 (centres undefined) | 25µM* | ? | -4% | i
CNC(=O)c1c(C)nc2cnccn12 | 1%[174 µM] | i | . | .
CN1CCN(c2cc(=O)c3ccnc(-c4cccc(F)c4)c3o2)CC1 | 35µM* | -14%[172 µM] | -1%[70.6 µM] | i
Cc1ccccc1CN1Cc2nc(-c3ccc4c(c3)OCO4)ccc2OCC1=O | ? | 35µM* | -21%[70.6 µM] | i
Cc1cc(C)cc(-c2ccc(CN3CCCC(N[S+](=O)([O-])c4cccs4)C3)cc2)c1 (centres undefined) | 32µM* | 35µM* | . | .
O=C(Nc1ccc2ncnc(N3CCCCC3)c2c1)c1cc(F)ccc1F | ? | ? | -17% | i
COCCOc1ncccc1-c1noc([C@@H]2CCCN2Cc2ccc(OC)cc2)n1 | -15%[174 µM] | 100µM* | 3%[70.6 µM] | i
CC1(C)[C@H]2CC[C@@H](CNC(=O)c3cccc(Br)c3)[C@@H]1C2 | ? | 100µM* | -2%[70.6 µM] | i
O=C(NCc1cccc(Cl)c1)c1ccc2nnc(C3CCCC3)n2c1 | 40µM* | ? | . | .
CC(=O)N(C)CCc1noc(C2CN(Cc3c(F)cccc3Cl)C2)n1 | ? | 40µM* | -1% | i
CCOC(=O)[C@@H]1[C@@H](OC(N)=O)C(=O)N(Cc2ccccc2)C12CCN(C(=O)C1CC1)CC2 | ? | -3% | . | .
Cn1nc(C(=O)N2CCCN(c3cc(-c4ccccc4)[nH]n3)CC2)c2ccccc21 | ? | 28µM* | -2% | i
Cc1noc2c(-c3ccc(CO)cc3)cc(-c3cccs3)nc12 | 22µM* | 40µM* | -3%[70.6 µM] | i
Cc1cc2c(c(=O)n(-c3ccccc3)c(=O)n2CC(=O)Nc2ccccc2Cl)n1C | ? | ? | 3% | i
O=c1cc(-c2ccccn2)oc2c(NC3CCOCC3)nccc12 | 14µM* | -17%[172 µM] | -1%[70.6 µM] | i
COc1ccccc1C(=O)N1CCCN(c2ccnc3ccnn23)CC1 | -15% | -14% | . | .
O=C(C1CCCCC1)N1CCC(C2CCN(Cc3cccc(F)c3F)CC2)C1 (centres undefined) | ? | 79µM* | 8% | i
O=C(NCCN1CCOCC1)c1noc(-c2ccccc2F)n1 | -1% | 3% | -4% | i
COc1ccc(NC(=O)c2cccc3c2CCN3C(=O)c2ccc(F)cc2)cc1OC | 2% | -2% | -30% | ?
O=C(c1ccc(C(F)(F)F)cc1)N1CCC2(CC1)COc1ccccc1NC2=O | ? | 79µM* | -5% | i
Cn1ncc2c(C(=O)NC3CCOC3)cc(-c3cccc(F)c3)nc21 (centres undefined) | ? | -23% | . | .
COc1ccccc1CNC(=O)C1CCN(C(=O)c2nnn3c2COC(c2ccc(C)cc2)C3)CC1 (centres undefined) | -18% | -18% | -2% | 18µM*
O=C(CC[C@@H]1CNC(=O)[C@@H]2C[C@H](NCc3ccccn3)CN12)NCc1ccccc1 | 56µM* | 71µM* | 0%[70.6 µM] | i
Cn1c(=O)c2ccnn2c2ccc(C(=O)NC3CCCC3)cc21 | -20% | -27% | -4% | i
Cc1cccc(NC(=O)N2CCC(Cc3nc(-c4ccccc4)n[nH]3)CC2)c1 | -13% | i | 1% | i
COCCCNc1ncnc2c1CN(c1ccccc1)C(=O)CN2C | -25% | -13% | -1% | i
O=C(O)c1cnc(N2CCCCC2)nc1-c1ccccc1 | ? | 1% | 8% | i
